This is an account of results in publication PMC7862700, “An all-to-all approach to the identification of sequence-specific readers for epigenetic DNA modifications on cytosine”.

Holding throughout (assay): DAPPL (digital affinity profiling via proximity ligation, sequencing); 10 mM Tris-HCl pH 7.5, 50 mM NaCl, 1 mM DTT, 4% glycerol, room temperature, 30 min; GST-TFs on glutathione beads, 16-mer random dsDNA library, 0.1% formaldehyde crosslink after washing; high values mean tight binding
Test [1] deals with T1, FEV (Homo sapiens, UniProt Q99581 1-238).
T1 sequence: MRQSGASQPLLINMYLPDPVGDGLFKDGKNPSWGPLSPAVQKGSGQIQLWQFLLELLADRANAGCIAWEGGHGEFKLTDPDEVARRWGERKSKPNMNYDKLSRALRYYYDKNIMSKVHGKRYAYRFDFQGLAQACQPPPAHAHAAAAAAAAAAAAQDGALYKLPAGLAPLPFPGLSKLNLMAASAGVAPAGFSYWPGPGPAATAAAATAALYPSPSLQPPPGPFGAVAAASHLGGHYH
Conditions: protein: recombinant; tags: N-terminal GST; dsDNA, one strand shown. Summed up:
(§1)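 In yeast, human transcription factors were expressed with a GST fusion, then pulled down on glutathione beads and given DNA barcodes. Pooled with a tag-only sample, they were exposed to 200 nmole of a 16-mer random double-stranded DNA library (Tris/NaCl/DTT/glycerol buffer, room temperature, 30 min), washed, crosslinked with 0.1% formaldehyde, proximity-ligated using BsaI/T4 ligase for 1 h at 37 °C, PCR-amplified and read on an Illumina NextSeq500. Each hexamer's frequency of reads for a factor, divided by the matching frequency for the tag-only sample, gives the binding signal.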

Test [2] concerns the target ETV5 (Homo sapiens, UniProt P41161 1-510). Conditions: protein: recombinant; tags: N-terminal GST; dsDNA, one strand shown. Summed up: as §1
Test [3] has as its target HSF1 (Homo sapiens, UniProt Q00613 1-529). Conditions: protein: recombinant; tags: N-terminal GST; chain copies: 3; dsDNA, one strand shown. Summed up:
as §1

Test [4] addresses T2, SPIC (Homo sapiens, UniProt Q8N5J4 1-248).
T2 sequence: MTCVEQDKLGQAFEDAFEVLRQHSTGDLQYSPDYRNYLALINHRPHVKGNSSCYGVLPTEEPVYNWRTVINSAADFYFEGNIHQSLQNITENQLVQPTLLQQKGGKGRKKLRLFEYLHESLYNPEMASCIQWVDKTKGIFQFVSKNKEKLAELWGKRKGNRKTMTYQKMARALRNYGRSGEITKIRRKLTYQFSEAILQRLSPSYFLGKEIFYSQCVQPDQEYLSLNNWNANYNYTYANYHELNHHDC
Conditions: protein: recombinant; tags: N-terminal GST; dsDNA, one strand shown. Put shortly:
as §1

The target of test [5] is ELF4 (Homo sapiens, UniProt Q99607 1-663). The conditions noted are these: protein: recombinant; tags: N-terminal GST; dsDNA, one strand shown. Summed up:
as §1

Test [6] concerns the target T3, ELK4 (Homo sapiens, UniProt P28324-2 1-405).
T3 sequence: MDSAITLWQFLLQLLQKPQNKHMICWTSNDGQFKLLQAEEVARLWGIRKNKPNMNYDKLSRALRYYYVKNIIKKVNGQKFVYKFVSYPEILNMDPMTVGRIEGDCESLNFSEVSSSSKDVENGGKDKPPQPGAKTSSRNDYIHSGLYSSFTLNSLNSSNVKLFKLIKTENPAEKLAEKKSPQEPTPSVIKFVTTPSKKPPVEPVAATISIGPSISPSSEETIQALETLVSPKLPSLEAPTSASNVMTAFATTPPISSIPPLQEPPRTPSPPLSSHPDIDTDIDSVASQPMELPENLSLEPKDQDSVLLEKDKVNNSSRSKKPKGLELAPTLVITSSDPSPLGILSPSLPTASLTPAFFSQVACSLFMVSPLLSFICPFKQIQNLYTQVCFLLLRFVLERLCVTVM
The conditions noted are these: protein: recombinant; tags: N-terminal GST; dsDNA, one strand shown. Summed up: as §1

Test [7] addresses T4, ETV2 (Homo sapiens, UniProt O00321 1-342).
T4 sequence: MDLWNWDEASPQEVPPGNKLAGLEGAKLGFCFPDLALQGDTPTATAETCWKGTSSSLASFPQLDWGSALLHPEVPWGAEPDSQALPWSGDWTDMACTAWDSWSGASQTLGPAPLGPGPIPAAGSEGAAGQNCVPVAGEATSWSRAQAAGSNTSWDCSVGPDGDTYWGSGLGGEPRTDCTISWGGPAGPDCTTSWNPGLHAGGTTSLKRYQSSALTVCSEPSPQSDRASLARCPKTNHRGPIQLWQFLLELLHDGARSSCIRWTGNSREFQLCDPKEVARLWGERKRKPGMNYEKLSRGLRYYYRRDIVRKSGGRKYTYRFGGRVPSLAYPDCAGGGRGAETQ
The conditions noted are these: protein: recombinant; tags: N-terminal GST; dsDNA, one strand shown. Put shortly:
as §1

The target in test [8] is T5, ELF3 (Homo sapiens, UniProt P78545 1-371).
T5 sequence: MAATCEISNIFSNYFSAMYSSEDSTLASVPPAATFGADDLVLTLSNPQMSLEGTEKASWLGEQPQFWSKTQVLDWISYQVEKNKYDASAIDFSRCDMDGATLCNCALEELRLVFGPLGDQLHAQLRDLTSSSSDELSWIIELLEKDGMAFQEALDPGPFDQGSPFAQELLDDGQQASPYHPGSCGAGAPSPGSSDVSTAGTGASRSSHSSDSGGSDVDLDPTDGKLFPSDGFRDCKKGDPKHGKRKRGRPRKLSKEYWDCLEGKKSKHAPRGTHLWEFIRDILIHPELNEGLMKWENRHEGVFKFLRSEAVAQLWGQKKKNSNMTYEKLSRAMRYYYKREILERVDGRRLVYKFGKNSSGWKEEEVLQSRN
Conditions: protein: recombinant; tags: N-terminal GST; dsDNA, one strand shown. Summed up:
as §1

The target in test [9] is CRX (Homo sapiens, UniProt O43186 1-299). The conditions noted are these: protein: recombinant; tags: N-terminal GST; dsDNA, one strand shown. Put shortly: as §1
Sequence of CRX (O43186 whole entry): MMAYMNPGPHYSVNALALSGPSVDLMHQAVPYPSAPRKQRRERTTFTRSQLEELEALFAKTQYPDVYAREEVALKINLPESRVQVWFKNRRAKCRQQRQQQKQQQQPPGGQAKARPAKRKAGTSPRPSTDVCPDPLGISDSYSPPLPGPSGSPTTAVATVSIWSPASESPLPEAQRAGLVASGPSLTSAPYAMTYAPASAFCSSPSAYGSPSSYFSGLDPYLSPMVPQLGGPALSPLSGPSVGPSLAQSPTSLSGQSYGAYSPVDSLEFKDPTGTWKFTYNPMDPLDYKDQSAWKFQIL
Test [10] concerns the target ETV1 (Homo sapiens, UniProt P50549 1-477). The conditions noted are these: protein: recombinant; tags: N-terminal GST; dsDNA, one strand shown. Summed up:
as §1

The target of test [11] is T6, ERF (Homo sapiens, UniProt P50548 1-548).
T6 sequence: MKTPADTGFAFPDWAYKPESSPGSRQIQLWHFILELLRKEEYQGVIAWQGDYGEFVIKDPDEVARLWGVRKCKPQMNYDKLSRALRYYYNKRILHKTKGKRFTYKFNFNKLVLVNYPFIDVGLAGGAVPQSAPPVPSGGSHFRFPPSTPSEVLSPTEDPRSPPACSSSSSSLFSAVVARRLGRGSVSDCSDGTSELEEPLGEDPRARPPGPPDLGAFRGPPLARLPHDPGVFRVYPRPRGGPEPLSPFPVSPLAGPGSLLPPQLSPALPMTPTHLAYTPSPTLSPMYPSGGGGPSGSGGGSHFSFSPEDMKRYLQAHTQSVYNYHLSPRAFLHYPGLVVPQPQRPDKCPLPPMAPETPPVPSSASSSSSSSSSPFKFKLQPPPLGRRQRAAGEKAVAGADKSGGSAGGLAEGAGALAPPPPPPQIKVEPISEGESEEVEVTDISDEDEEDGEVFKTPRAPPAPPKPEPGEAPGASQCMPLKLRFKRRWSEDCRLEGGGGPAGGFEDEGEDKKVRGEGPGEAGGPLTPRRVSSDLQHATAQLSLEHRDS
The conditions noted are these: protein: recombinant; tags: N-terminal GST; dsDNA, one strand shown. Put shortly: as §1

For test [12], the target named is T7, ETV3L (Homo sapiens, UniProt Q6ZN32 1-361).
T7 sequence: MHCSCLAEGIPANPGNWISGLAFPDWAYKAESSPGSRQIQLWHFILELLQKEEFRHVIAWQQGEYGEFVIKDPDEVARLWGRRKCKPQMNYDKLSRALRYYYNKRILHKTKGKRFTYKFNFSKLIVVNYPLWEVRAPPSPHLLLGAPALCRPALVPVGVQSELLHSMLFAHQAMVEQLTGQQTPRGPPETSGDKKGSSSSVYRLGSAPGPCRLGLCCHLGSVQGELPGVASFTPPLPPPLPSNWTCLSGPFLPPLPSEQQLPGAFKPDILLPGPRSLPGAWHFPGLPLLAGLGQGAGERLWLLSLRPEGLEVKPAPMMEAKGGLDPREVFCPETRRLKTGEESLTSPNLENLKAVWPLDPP
The conditions noted are these: protein: recombinant; tags: N-terminal GST; dsDNA, one strand shown. Summed up: as §1

In test [13] the target is T8, ETS2 (Homo sapiens, UniProt P15036 1-469).
T8 sequence: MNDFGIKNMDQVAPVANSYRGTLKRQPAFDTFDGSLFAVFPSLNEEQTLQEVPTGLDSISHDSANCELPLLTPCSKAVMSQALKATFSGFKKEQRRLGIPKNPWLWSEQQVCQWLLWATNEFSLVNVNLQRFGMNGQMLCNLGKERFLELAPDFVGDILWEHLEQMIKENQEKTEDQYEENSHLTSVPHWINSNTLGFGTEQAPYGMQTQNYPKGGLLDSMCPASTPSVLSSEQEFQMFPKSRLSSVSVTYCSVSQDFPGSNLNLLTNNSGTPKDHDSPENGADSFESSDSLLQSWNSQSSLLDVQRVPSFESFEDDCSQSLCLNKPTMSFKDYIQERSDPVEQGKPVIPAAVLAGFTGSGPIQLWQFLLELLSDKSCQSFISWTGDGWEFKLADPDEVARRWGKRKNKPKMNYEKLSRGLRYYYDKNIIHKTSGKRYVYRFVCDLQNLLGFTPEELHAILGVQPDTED
Conditions: protein: recombinant; tags: N-terminal GST; dsDNA, one strand shown. Put shortly: as §1

For test [14], the target named is T9, SPDEF (Homo sapiens, UniProt O95238 1-335).
T9 sequence: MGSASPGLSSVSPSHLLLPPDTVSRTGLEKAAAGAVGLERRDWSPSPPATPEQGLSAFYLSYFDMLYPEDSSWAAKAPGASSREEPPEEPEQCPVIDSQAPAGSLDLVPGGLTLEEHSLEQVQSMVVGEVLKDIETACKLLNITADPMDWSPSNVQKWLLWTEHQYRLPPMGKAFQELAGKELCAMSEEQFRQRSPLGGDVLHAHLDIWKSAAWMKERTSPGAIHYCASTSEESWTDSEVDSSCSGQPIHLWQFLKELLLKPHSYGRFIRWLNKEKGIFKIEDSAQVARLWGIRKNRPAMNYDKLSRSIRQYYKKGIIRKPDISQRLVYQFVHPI
The conditions noted are these: protein: recombinant; tags: N-terminal GST; dsDNA, one strand shown. Summed up: as §1

Test [15] has as its target T10, ETV7 (Homo sapiens, UniProt Q9Y603 1-341).
T10 sequence: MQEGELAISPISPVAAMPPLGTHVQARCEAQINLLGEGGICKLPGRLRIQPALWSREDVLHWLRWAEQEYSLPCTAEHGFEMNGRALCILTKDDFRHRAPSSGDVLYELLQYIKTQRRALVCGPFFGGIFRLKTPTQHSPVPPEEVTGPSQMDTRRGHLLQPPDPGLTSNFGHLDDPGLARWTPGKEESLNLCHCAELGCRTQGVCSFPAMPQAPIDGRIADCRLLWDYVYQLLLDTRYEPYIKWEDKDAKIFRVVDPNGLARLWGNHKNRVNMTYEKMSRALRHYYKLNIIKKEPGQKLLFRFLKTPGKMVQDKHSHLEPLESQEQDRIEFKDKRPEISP
The conditions noted are these: protein: recombinant; tags: N-terminal GST; dsDNA, one strand shown. Put shortly: as §1

The target of test [16] is T11, ELF5 (Homo sapiens, UniProt Q9UKW6-2 1-255).
T11 sequence: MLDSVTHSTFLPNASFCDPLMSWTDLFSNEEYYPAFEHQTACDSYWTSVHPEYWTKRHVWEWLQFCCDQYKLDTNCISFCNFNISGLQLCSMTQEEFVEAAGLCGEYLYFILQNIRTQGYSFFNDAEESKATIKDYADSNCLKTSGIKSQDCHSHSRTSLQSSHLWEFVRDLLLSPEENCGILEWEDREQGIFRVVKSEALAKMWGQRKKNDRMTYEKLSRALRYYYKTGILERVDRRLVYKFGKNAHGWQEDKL
The conditions noted are these: protein: recombinant; tags: N-terminal GST; dsDNA, one strand shown. Put shortly:
as §1

Test [17] addresses T12, ETV3 (Homo sapiens, UniProt P41162-2 1-143).
T12 sequence: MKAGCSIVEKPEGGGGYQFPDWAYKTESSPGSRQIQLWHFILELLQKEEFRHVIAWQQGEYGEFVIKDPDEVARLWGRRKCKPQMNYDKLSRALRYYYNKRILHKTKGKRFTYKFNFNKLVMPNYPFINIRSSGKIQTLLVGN
Conditions: protein: recombinant; tags: N-terminal GST; dsDNA, one strand shown. Put shortly: as §1

In test [18] the target is ETV6 (Homo sapiens, UniProt P41212 1-452). The conditions noted are these: protein: recombinant; tags: N-terminal GST; dsDNA, one strand shown. Put shortly: as §1
Sequence of ETV6 (P41212 whole entry): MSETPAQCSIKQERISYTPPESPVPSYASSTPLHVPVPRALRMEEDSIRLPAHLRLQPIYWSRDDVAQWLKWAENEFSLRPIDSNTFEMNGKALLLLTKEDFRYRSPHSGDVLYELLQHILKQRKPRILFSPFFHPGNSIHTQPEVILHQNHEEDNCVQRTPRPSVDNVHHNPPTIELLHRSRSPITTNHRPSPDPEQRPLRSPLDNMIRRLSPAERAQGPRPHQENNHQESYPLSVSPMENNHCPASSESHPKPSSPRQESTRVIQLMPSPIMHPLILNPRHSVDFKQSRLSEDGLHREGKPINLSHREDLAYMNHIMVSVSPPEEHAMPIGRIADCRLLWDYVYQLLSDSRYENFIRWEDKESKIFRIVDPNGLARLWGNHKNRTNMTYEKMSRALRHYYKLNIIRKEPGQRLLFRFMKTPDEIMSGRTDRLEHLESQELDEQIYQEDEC

Sequence of ETV1 (P50549 whole entry): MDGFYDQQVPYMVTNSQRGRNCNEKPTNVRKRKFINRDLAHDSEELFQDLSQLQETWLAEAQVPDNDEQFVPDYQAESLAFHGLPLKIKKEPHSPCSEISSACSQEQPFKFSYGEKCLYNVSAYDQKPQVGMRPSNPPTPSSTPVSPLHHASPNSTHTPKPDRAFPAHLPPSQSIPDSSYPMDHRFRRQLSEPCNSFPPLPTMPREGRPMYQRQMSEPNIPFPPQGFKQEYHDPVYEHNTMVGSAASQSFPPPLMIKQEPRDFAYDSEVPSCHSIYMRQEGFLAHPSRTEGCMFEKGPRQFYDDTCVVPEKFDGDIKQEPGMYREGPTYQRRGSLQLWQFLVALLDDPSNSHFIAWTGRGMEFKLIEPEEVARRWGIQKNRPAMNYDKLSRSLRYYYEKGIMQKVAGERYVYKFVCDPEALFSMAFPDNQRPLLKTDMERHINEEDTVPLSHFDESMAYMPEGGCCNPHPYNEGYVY
Sequence of ELF4 (Q99607 whole entry): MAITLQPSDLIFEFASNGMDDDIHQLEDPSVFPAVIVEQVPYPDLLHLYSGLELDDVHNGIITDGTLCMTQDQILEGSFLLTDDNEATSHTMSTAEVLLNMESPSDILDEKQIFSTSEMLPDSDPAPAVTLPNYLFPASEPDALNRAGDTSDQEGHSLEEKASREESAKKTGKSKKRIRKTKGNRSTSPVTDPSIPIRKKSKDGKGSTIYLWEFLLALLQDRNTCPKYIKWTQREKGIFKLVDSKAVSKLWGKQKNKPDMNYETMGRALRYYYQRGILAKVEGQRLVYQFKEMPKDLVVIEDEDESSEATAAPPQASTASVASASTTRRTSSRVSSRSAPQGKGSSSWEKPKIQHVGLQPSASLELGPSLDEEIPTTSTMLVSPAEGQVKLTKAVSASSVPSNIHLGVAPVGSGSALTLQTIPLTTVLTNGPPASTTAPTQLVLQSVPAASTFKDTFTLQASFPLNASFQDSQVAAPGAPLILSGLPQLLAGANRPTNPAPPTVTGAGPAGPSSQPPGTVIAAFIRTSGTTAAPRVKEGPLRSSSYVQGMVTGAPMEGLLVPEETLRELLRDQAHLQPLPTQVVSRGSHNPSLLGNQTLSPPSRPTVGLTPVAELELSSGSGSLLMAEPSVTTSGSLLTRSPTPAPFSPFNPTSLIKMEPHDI
Sequence of ETV5 (P41161 whole entry): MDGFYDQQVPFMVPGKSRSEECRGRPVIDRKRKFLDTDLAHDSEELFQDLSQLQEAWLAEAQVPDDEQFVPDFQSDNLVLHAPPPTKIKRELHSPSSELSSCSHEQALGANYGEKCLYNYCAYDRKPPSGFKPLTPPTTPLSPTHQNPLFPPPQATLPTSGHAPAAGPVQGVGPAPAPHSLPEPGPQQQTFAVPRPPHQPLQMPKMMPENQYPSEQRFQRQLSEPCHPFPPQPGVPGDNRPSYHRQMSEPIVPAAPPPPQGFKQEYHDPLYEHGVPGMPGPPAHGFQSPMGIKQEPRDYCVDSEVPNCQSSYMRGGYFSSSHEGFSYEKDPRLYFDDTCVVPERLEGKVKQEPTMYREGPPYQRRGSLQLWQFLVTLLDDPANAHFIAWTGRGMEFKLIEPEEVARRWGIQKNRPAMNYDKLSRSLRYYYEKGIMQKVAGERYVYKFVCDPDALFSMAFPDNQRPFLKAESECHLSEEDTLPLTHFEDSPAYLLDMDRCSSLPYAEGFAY
Sequence of HSF1 (Q00613 whole entry): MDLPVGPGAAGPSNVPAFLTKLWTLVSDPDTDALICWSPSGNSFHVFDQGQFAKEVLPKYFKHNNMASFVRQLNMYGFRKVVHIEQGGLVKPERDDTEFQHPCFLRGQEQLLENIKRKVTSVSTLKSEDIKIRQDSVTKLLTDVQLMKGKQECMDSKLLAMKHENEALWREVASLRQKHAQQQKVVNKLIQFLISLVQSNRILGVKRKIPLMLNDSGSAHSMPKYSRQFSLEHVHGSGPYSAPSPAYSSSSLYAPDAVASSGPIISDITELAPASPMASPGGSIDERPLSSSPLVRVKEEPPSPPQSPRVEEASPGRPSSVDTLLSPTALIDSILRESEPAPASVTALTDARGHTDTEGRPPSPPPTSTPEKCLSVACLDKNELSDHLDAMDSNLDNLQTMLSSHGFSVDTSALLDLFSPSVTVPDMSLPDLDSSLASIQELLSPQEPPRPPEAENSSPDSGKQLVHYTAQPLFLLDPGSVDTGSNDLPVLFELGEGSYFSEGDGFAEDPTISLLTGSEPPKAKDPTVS

On to AATTCG, for which the binding signal in test [1] is 1.26 fold enrichment (6-mer frequency, TF over GST control); in [2], 1.31 fold enrichment (6-mer frequency, TF over GST control); in test [3] it was 1.76 fold enrichment (6-mer frequency, TF over GST control); in test [4], 1.43 fold enrichment (6-mer frequency, TF over GST control); in [5], 1.26 fold enrichment (6-mer frequency, TF over GST control); in test [6], 1.23 fold enrichment (6-mer frequency, TF over GST control). Besides, the binding signal in test [7] was 1.19 fold enrichment (6-mer frequency, TF over GST control); in [8] it was 1.3 fold enrichment (6-mer frequency, TF over GST control); in [9] it was 1.57 fold enrichment (6-mer frequency, TF over GST control); in test [10], 1.18 fold enrichment (6-mer frequency, TF over GST control); in [11], 1.38 fold enrichment (6-mer frequency, TF over GST control); in [12], 1.38 fold enrichment (6-mer frequency, TF over GST control). The binding signal in [13] was 1.23 fold enrichment (6-mer frequency, TF over GST control); in test [14] it was 1.25 fold enrichment (6-mer frequency, TF over GST control); in test [15], 1.32 fold enrichment (6-mer frequency, TF over GST control); in test [16], 1.2 fold enrichment (6-mer frequency, TF over GST control); in test [17], 1.29 fold enrichment (6-mer frequency, TF over GST control); in test [18], 1.24 fold enrichment (6-mer frequency, TF over GST control).
